From PubChem BioAssay AID2283312 (EPA ToxCast)
Inconclusive results are not listed. Calls of active or inactive are those of the source. How the source made its calls: active means hit-call score of the fitted dose curve at least 0.9, where 1 is the maximum; inconclusive means response in the unintended direction; inactive means score below 0.9.

These molecules were tested against rat Vasoactive Intestinal Peptide Receptor (VIP), Non-selective Binding, Vipr1 (gene 24875) (UniProt P30083) (assay: NVS_GPCR_rVIP_NonSelective: NovaScreen (NVS) G Protein-Coupled Receptor Assay for rat Vasoactive Intestinal Peptide Receptor (VIP), Non-selective Binding).
Chain of rat Vasoactive Intestinal Peptide Receptor (VIP), Non-selective Binding, Vipr1 (gene 24875) (P30083 whole entry, looked up): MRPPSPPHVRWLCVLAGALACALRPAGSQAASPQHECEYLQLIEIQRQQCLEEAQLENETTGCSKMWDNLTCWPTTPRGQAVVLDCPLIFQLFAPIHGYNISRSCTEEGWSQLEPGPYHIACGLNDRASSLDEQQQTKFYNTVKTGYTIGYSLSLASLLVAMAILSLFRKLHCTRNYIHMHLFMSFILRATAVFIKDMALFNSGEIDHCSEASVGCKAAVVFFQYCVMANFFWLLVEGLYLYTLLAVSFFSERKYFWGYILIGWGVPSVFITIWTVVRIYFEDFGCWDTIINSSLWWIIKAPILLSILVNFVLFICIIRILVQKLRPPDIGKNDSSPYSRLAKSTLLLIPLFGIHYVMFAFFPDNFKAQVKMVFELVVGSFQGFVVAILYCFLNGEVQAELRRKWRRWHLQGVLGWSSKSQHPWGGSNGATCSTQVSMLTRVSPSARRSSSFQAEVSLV
Procedure: NVS_GPCR_rVIP_NonSelective is a biochemical, single-readout assay that uses extracted gene-proteins from Rat forebrain membranes in a tissue-based cell-free assay. Measurements were taken 1 hour after chemical dosing in a 96-well plate.NVS_GPCR_rVIP_NonSelective is one of one assay component(s) measured or calculated from the NVS_GPCR_rVIP_NonSelective assay. It is designed to make measurements of radioligand binding, a form of binding reporter, as detected with scintillation counting signals by Filter-based radiodetection technology.Data from the assay component NVS_GPCR_rVIP_NonSelective was analyzed into 1 assay endpoint. This assay endpoint, NVS_GPCR_rVIP_NonSelective, was analyzed in the positive analysis fitting direction relative to DMSO as the negative control and baseline of activity. Using a type of binding reporter, loss-of-signal activity can be used to understand changes in the binding as they relate to the gene Vipr1. Furthermore, this assay endpoint can be referred to as a primary readout, because the performed assay has only produced 1 assay endpoint. To generalize the intended target to other relatable targets, this assay endpoint is annotated to the gpcr intended target family, where the subfamily is secretin receptor.
Binding assays used specific radioligands (tritiated, iodinated) with non-radioactive competitive displacement ligands in agonist or antagonist protocols (as indicated) and various reference compounds and inhibitors to titrate specific binding to receptors and transporters. Most enzyme assays (CYPs, kinases, phosphatases, proteases, HDACs) used recombinant protein and specific substrates (fluorescence mostly, some colorimetric and radioactive) and inhibitors, followed by a biochemical separation of substrate and product. All assays for the biochemical HTS were initially run in duplicate at a single concentration (10 uM for CYP450 assays and 25 uM for all others). Assay-chemical combinations meeting a pre-defined threshold (e.g., 30% inhibition and other criteria defined below) were then run in singleton concentration-response format with maximum concentration of 20 uM for CYPs and 50 uM for all others. Each assay was run with positive and negative controls, and concurrent controls on every plate. The follow-up (secondary) screen tested active chemical-pairs in concentration series, as well as a few additional assays not tested in the primary screen, some selected negative inactives, and several cases re-run in the concentration series for confirmatory purposes.

Row | SMILES | outcome | AC50
1 | CC(=O)NC1(c2cccc(F)c2)CCN(CC[C@@]2(c3ccc(Cl)c(Cl)c3)CN(c3ccccc3)C(=O)CO2)CC1 | inactive | 
2 | O=C(NO)C1(NS(=O)(=O)c2ccc(Oc3ccc(F)cc3)cc2)CCOCC1 | inactive | 
3 | O=C(N[C@@H](c1ccccc1)[C@@H]1CCCCN1)c1cccc(C(F)(F)F)c1Cl | inactive | 
4 | COCC(C)OCC(C)OCC(C)O (stereo not given) | inactive | 
5 | CC(C)(c1ccc(O)cc1)c1ccc(O)cc1 | inactive | 
6 | c1ccc(Nc2ccccc2)cc1 | inactive | 
7 | CCOC(=O)O[C@H](C)OC(=O)c1ccc2c(c1)cc(C(=O)NC1CCN(C(C)C)CC1)n2Cc1cc(-c2ccc(Cl)s2)on1 |  | 23.6 µM (active)
8 | NCc1cccc(C2CCN(C(=O)c3ccc(C#Cc4ccccc4F)o3)CC2)c1 | inactive | 
9 | CCCCCCCCCC | inactive | 
10 | CN(C)C(=O)C1(N2CCCCC2)CCN(CC[C@@]2(c3ccc(Cl)c(Cl)c3)CN(C(=O)c3ccccc3)CCO2)CC1 | inactive | 
